High-throughput results: PubChem BioAssay, The Scripps Research Institute Molecular Screening Center
SRC3 TRFRET art – TR-FRET detection interference compounds, artefact control for PPARgamma SRC-3 recruitment agonists, biochemical, TR-FRET ratio. TR-FRET artefact counter-screen, PPARgamma/SRC-3 format; active compounds read high. TR-FRET ratio at 8 µM. 99,000 compounds, 0.39% hits
PPARg SRC2 recr – agonists of PPARg-SRC-2 recruitment, primary screen, biochemical, HTS | 200,000 compounds, 0.34% hits | AID 1032, 2008 | PPARgamma LBD-SRC-2 recruitment | Peroxisome proliferator-activated receptor gamma (Homo sapiens), P37231 | activation, % at 8 µM; in the data active = activation above about 22%;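 also: 0% = vehicle and 100% = reference agonist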
Target sequence (P37231 whole entry, looked up, the tested form may be a part): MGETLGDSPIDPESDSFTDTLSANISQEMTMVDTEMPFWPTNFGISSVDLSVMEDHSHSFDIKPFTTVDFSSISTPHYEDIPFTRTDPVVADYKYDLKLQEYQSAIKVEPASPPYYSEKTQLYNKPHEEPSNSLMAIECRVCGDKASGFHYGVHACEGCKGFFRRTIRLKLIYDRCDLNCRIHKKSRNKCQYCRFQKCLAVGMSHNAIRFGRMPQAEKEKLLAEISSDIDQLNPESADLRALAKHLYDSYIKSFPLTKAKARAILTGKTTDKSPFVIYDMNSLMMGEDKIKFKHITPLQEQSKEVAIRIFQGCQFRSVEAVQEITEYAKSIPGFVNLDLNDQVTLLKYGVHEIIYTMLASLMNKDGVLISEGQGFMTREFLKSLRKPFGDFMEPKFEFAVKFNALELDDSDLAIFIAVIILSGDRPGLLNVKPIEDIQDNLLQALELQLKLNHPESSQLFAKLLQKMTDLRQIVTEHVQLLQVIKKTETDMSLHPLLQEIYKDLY
TR-FRET SRC-2 ct – TR-FRET signal artefacts, primary screen, artefact control for PPARgamma SRC-2 agonist project, biochemical | TR-FRET artefact counter-screen; active compounds read high | TR-FRET ratio at 8 µM | 200,000 compounds, 0.4% hits
PPARg SRC1 recr – PPARgamma agonists recruiting SRC-1 coactivator, primary screen, biochemical; Peroxisome proliferator-activated receptor gamma (Homo sapiens), P37231; PPARgamma-SRC-1 coactivator recruitment biochemical assay; activation, % at 8 µM; 200,000 compounds, 0.41% hits; in the data active = activation above about 19%;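 also: 0% = DMSO and 100% = reference agonist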
SRC1 TRFRET art – TR-FRET detection interference compounds, primary screen, artefact control for PPARgamma SRC-1 recruitment agonists, biochemical, TR-FRET emission ratio; TR-FRET detection artefact counter-screen; active compounds read high; TR-FRET ratio at 8 µM; 99,000 compounds, 0.34% hits; AID 1051, 2008; in the data active = TR-FRET ratio above about 2300
PPARg SRC3 recr – PPARgamma agonists recruiting SRC-3 coactivator, primary screen, biochemical | 200,000 compounds, 0.26% hits | Peroxisome proliferator-activated receptor gamma (Homo sapiens), P37231 | activation, % at 8 µM | biochemical PPARgamma/SRC-3 coactivator recruitment assay; in the data active = activation above about 23%;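 also: 0% = DMSO and 100% = reference agonist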
* = called active by the depositor; nt = no result shown. Only some compounds are listed: those with a hit (about 0.84% of all), similar ones and a draw of the others. Rule as the data show it, unless noted: active = TR-FRET ratio above about 2000; inactive = the rest.

SMILES	SRC3 TRFRET art	PPARg SRC2 recr	TR-FRET SRC-2 ct	PPARg SRC1 recr	SRC1 TRFRET art	PPARg SRC3 recr
CCN1CCC2(CC1)N=C(c1ccc(F)cc1)C(=S)N2	1803	14	1979*	6	1797	3
CC(=O)c1ccc(NC(=O)COC(=O)c2ccccc2Sc2ccccc2C#N)cc1	2465*	0	1691	-3	1874	0
Cc1ccc(-n2c(=S)[nH]c3sc4c(c3c2=O)CCC4)cc1	2074*	12	1859	8	2142	8
COc1ccccc1C(=O)Nc1ccccn1	nt	24*	1834	2	nt	1
CC1CC(C)CN(CC(=O)NCCc2ccc(S(N)(=O)=O)cc2)C1 (stereo unspecified)	1557	-3	1700	9	1824	2
COc1ccc(NC(=O)c2cccnc2N2CCOCC2)cc1	1637	4	1512	3	1875	1
CCC(=O)N1COC[C@@H]1Cc1ccccc1	1487	1	1437	4	1906	3
O=C(Nc1ccc(N2CCOCC2)cc1)Nc1ccc2nsnc2c1	1642	11	1863	7	2437*	9
COC(=O)CSc1nc(C)c(C(=O)Nc2ccccc2C)c(-c2ccc(Cl)cc2)c1C#N	2162*	-4	1652	-6	1720	-1
O=C(O)c1cc(-c2ccco2)nc2ccc(Br)cc12	2104*	22	2007*	18	2318*	16
COc1cccc(-c2csc(N3CCN(C(=S)Nc4ccccc4C)CC3)n2)c1	1817	5	1532	-6	2035	4
Cc1nc2c(Br)c(C)nn2c2c1CCC2	1660	-2	1666	5	1716	5
Cc1ccc(CSc2nc3ccsc3c(=O)n2Cc2ccccn2)cc1	1669	7	1672	1	1891	5
Cc1ccc(-c2[nH]c3ccccc3c2SCCNC(=O)c2ccc(S(=O)(=O)N3CCOCC3)cc2)cc1	2709*	8	2560*	6	3343*	10
CCC(=O)N1CCN(c2nc3ccccc3s2)CC1	nt	4	1508	0	nt	9
CC(=O)N1N=C(c2ccc(C)o2)CC1c1ccc(Br)cc1 (stereo unspecified)	nt	5	1541	3	nt	8
CCn1c(SCC(=O)NC2CCCCC2)nnc1-c1cccs1	nt	-14	1351	-8	nt	4
CC1(C)Cc2c(C#N)c(SCC(=O)c3ccccc3)nc(N3CCOCC3)c2CO1	nt	60*	3056*	2	nt	-9
O=C(c1cc2sccc2n1Cc1ccccc1)N1CCN(c2nc3ccccc3s2)CC1	nt	8	2570*	7	nt	11
CCCCC(CC)c1nnc(NC(=O)c2cccs2)s1 (stereo unspecified)	1670	22*	1818	-2	1873	6
Cc1cccc(N2C(=O)CC(Sc3nc(-c4ccccc4)c4cc(Cl)ccc4n3)C2=O)c1 (stereo unspecified)	nt	-2	2388*	-1	nt	-3
COc1ccc(-c2nc(-c3ccc(NC(=O)c4ccc(Br)o4)cc3)no2)cc1OC	nt	8	1699	11	nt	30*
NS(=O)(=O)c1ccc(CNC(=S)Nc2ccc(F)c(Cl)c2)cc1	1772	5	1378	2	1672	-1
O=C(NCc1ccccn1)c1cc(-c2ccccc2)nc2ccccc12	1462	6	1426	-4	1648	-3
Cc1ccc(NC(=O)NNC(=O)C2CCN(Cc3ccc(F)cc3Cl)CC2)cc1	1651	6	1573	-1	1762	3
SMILES	SRC3 TRFRET art	PPARg SRC2 recr	TR-FRET SRC-2 ct	PPARg SRC1 recr	SRC1 TRFRET art	PPARg SRC3 recr
COc1ccc(NS(=O)(=O)c2c(C)n(C)c(=O)n(C)c2=O)cc1OC	nt	24*	1716	-4	nt	3
O=C(CCCn1c(=O)[nH]c2ccc(Br)cc2c1=O)NCc1ccc(Cl)cc1	1575	9	1480	31*	3045*	-3
CCOC(=O)c1c(NC(=O)C2=C(C)NC(=S)NC2c2ccc(C)cc2)sc(C)c1C (stereo unspecified)	1630	3	1494	16	2914*	2
COc1ccccc1OCc1nc2ccccc2[nH]1	nt	23*	1592	-3	nt	-6
O=C1c2cccc(OCC(=O)N3CCCc4ccccc43)c2CCN1Cc1ccccc1	1467	1	1628	24*	1537	-3
COc1ccc(C(=O)N=c2sc3ccccc3n2C)cc1OC	1605	-2	1578	168*	4952*	4
COc1ccc(/C=N/NC(=O)c2ccc(Br)cc2)c(OC)c1	1546	12	1660	11	1927	7
O=C(COC(=O)c1ccc(Cl)c(S(=O)(=O)N2CCc3ccccc3C2)c1)Nc1ncc(Cl)cc1Cl	2156*	-1	1932	9	2306	9
O=C1C2CCCN2c2ccc(S(=O)(=O)N3CCOCC3)cc2N1Cc1cccc(C(F)(F)F)c1 (stereo unspecified)	nt	6	1640	4	nt	5
Nc1nc2n(n1)C(=O)CC(c1ccccc1)N2 (stereo unspecified)	1707	-4	1511	7	1799	3
O=S(=O)(Nc1nc2ccccc2nc1Nc1cccc(S(=O)(=O)N2CCCCC2)c1)c1ccccc1	1557	-7	1466	-8	1450	-2
CN(C)S(=O)(=O)c1ccc(N2CCCC2)c(C(=O)Nc2nc3c(ccc4ccccc43)s2)c1	2179*	10	2069*	2	2112	7
CCOC(=O)c1sc2nccc(N(C)C)c2c1N=CN(C)C	nt	7	1529	4	nt	27*
Cc1ccc(N=Cc2sc(O)c3ccccc23)c(C)c1	nt	8	1462	16	nt	6
OC(CNCCC1C=Nc2ccccc21)Cn1c2ccc(Cl)cc2c2cc(Cl)ccc21 (stereo unspecified)	1624	9	1500	-5	1845	-1
COc1ccc(N2C(=O)C3NN=C(C(=O)OCc4ccccc4)C3C2=O)cc1 (stereo unspecified)	1522	-2	1338	-6	1684	6
COc1ccc(C2CC(c3ccccc3)=NN2C(=O)CN2CCN(Cc3ccccc3)CC2)cc1 (stereo unspecified)	1641	3	1741	9	2090	5
CCCCNC(=O)CSc1nc2ccccc2n1S(=O)(=O)c1ccc(Br)cc1	1649	11	1974*	5	1765	-2
Cc1nn(-c2ccc(Cl)cc2)c2sc(C(=O)c3c(N)n(C)c(=O)n(C)c3=O)cc12	nt	-3	1492	25*	nt	-10
O=C(/C=C/c1ccc(Br)cc1)c1ccc(NC(=O)c2ccco2)cc1	14077*	1	5699*	4	2646*	6
CCCCN1C(=O)Nc2ccccc2S1(=O)=O	1452	3	1277	-1	1752	0
CCc1ccc2nc(N3C(=O)C(O)=C(C(=O)c4ccco4)C3c3cccs3)sc2c1 (stereo unspecified)	nt	36*	2282*	29*	nt	28*
OC1(c2ccc(Br)cc2)CN(c2ccccc2)C2=[N+]1CCS2 (stereo unspecified)	2102*	3	1571	4	1718	8
CCNC(=S)N/N=C/c1cccc(C)c1	1631	5	1498	-1	1810	0
